Screening data: PubChem, National Center for Advancing Translational Sciences (NCATS)
Shown are actives, neighbours in structure and some others; about 19% of the full set was active somewhere.
Gal4-VP16 FLuc = VP16 counterscreen qHTS for inhibitors of ROR gamma transcriptional activity. actives 3.5% (n = 310,000). Potency, µM (series often up to 53.6 µM), for inactives: at the top dose activity, negative = inhibition, usual class: inhibitors. Drosophila S2 Gal4-VP16 UAS-luciferase, luminescence, 20 h. AID 2546, 2010;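 further: Gal4-VP16 expression switched on by copper sulfate through the metallothionein promoter; nearly all actives have a fitted effect of over 50% in size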
DT40 TDP1 CPT = qHTS for Inhibitors of human tyrosyl-DNA phosphodiesterase 1 (TDP1): qHTS in cells in presence of CPT | Potency, µM (highest dose often 46.2 µM), for the others: at the highest dose activity change, negative = growth inhibition, most hits filed as inhibitors | actives 12% (n = 420,000) | chicken DT40 Tdp1-/-;hTDP1 cells + 20 nM CPT, ATP luminescence, 48 h; further: nearly all actives have a fitted effect of over 55% in size
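Chicken DT40 Tdp1-/- cells stably complemented with human TDP1 were seeded at 400 cells/well in medium containing 20 nM camptothecin, exposed to pin-transferred compounds, and grown at 37 °C for at least 48 hr. Viability was read as ATP luminescence.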
RORg inh = qHTS for inhibitors of ROR gamma transcriptional activity; Nuclear receptor ROR-gamma (Mus musculus), P51450; Drosophila S2 Gal4-RORgamma UAS-luciferase reporter, 20 h; Potency, µM (top dose mostly 53.6 µM), without a hit: top-dose activity change, negative = inhibition, usual class: inhibitors; actives 5.4% (n = 310,000); further: nearly all actives have a fitted effect of over 60% in size
Target sequence (P51450 whole entry, looked up, the tested form may be a part): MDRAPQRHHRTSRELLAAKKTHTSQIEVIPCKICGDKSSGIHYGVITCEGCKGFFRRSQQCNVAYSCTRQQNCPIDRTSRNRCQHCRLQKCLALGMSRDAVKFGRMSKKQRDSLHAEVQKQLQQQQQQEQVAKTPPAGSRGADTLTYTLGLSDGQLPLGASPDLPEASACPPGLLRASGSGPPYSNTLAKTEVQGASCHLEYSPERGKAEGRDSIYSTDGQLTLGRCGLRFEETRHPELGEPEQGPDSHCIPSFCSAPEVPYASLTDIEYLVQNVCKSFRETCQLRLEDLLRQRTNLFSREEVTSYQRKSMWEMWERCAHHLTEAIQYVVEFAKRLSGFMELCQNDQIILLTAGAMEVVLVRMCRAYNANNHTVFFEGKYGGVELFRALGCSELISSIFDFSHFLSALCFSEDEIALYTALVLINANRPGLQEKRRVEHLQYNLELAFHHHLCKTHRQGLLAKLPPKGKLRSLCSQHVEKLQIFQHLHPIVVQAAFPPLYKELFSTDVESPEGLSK
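Stable Schneider cell line, Gal4 DNA-binding domain fused to ROR gamma, UAS-luciferase. Cmpd 1 hr RT → CuSO4 700 uM final → 20 hr RT → luciferase reagent 10 min → luminescence.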
TDP1 cell noCPT = qHTS for Inhibitors of human tyrosyl-DNA phosphodiesterase 1 (TDP1): qHTS in cells in absence of CPT. DT40 Tdp1-/- hTDP1 cells, no CPT, ATP luminescence, 48 h. Potency, µM (titrated, usually from 46.2 µM), for inactives: top-dose activity change, negative = growth inhibition, most hits filed as inhibitors. actives 15% (n = 420,000); further: nearly all actives have a fitted effect of over 55% in size
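Luminescent ATP content (CellTiter-Glo) served as the growth readout. Knockout chicken DT40 cells expressing human TDP1 were exposed to compounds without camptothecin for a minimum 48 hr at 37 °C.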
TDP1 inh = qHTS Assay for Inhibitors of Tyrosyl-DNA Phosphodiesterase (TDP1); recombinant TDP1, AlphaScreen DNA substrate cleavage; Potency, µM (highest dose often 130 µM), for the others: top-dose activity change, negative = inhibition, hits mostly inhibitors; actives 0.28% (n = 350,000); further: nearly all actives have a fitted effect of over 40% in size
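Here, a 5' biotin and 3' phosphotyrosine-FITC DNA oligonucleotide reports Tdp1 activity: intact substrate bridges AlphaScreen beads, while cleavage leaves a 3' phosphate and drops signal. All incubations at room temperature.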
The depositor's hits bear a star; ? = inconclusive; nt = not tested or not shown; [ ] = dose if it differs, or a comment. The call rests on the fitted dose curve; in most records, active means well fitted curve in the direction sought with a large enough effect; inconclusive means small, poorly fitted or top-dose-only effect, or another doubt; inactive means no such curve, though single readings can be large; an effect the other way counts as inactive or inconclusive. On the % scale 0 is the no-effect control and ±100 the full control effect; potency means the concentration at half of the fitted maximal effect.

SMILES	Gal4-VP16 FLuc	DT40 TDP1 CPT	RORg inh	TDP1 cell noCPT	TDP1 inh
COc1ccc2[nH]c(C)c(CCNC(=S)Nc3cc(C)cc(C)c3)c2c1	11µM*	?	2.2µM*	?	11%
COc1ccc(CCCc2nnc(SCC(=O)Nc3nc(C)cs3)n2C)cc1C	-13%	?	-41%	26µM*	-2%
O=C(Nc1ccc(OC(F)F)cc1)c1nc(S(=O)(=O)Cc2ccccc2F)ncc1Cl	nt	0.45µM*	nt	1µM*	nt
Cc1ccc(NC(=O)CSCC(=O)Nc2cc(C(F)(F)F)ccc2N2CCOCC2)cc1	nt	18µM*	nt	21µM*	nt
COc1ccc(NC(=O)c2oc3ccc(S(=O)(=O)N(C)C4CCCCC4)cc3c2C)cc1Cl	nt	9.2µM*	nt	5.8µM*	3%
O=C(Nc1cccc(C(F)(F)F)c1)C(Sc1ncnc2ccccc12)c1ccccc1 (stereo not given)	0%	?	-1%	21µM*	8%
Cc1nc2ccc(NS(=O)(=O)c3c(F)cc(F)cc3Br)cc2s1	nt	?	nt	6.5µM*	2%
Cc1ccc(-c2c[n+](Cc3cccc(Cl)c3)c3n2CCC3)cc1	-2%	0.92µM*	?	0.52µM*	nt
CCN1C(C)=C(C(=O)OC(C)C)C(c2ccccc2Cl)C2=C1COC2=O (stereo not given)	0%	nt	4%	nt	8%
COc1cccc(NC(=O)c2nn(C)c3c2CS(=O)(=O)c2ccccc2-3)c1	-1%	-20%	5%	18%	4%
Cc1noc2ncnc(SCc3ccc(C(F)(F)F)cc3)c12	-7%	?	?	16µM*	-4%
C=CCn1c(CCC)nc2ccccc21	-7%	1%	-2%	-20%	4%
CCCn1c2ccccc2c2cnn(CC(=O)N3CCOCC3)c(=O)c21	-12%	-20%	-16%	?	3%
COc1cc(OC)cc(-c2oc(=O)c3cc(OC)c(OC)cc3c2C(F)(F)F)c1	nt	-2%	nt	-5%	1%
Cc1ccc(NC=C(S(=O)(=O)c2ccccc2)S(=O)(=O)c2ccccc2)cc1	-5%	-17%	11%	?	5%
CCOC(=O)c1cnc2ccc(OCC)cc2c1N1CCN(C)CC1	-8%	?	5%	?	5%
COc1ccc(S(=O)(=O)N2CCN(C(=O)CN3C(=O)NC(C)(C)C3=O)CC2)cc1	nt	-4%	nt	3%	1%
Cc1ccc(NC(=S)N2CCCN(Cc3ccc(F)cc3)C2)c(C)c1	?	?	13µM*	21µM*	6%
Cc1c(CCC(=O)O)c(=O)oc2cc(OCc3cccc(Cl)c3)ccc12	-4%	0%	-4%	19%	nt
CCOc1ccccc1C(=O)N(Cc1cccs1)c1ccc(Cl)cc1	nt	16µM*	nt	10µM*	-1%
Cc1cccc2cc(C#N)c(SCC(=O)N3CC(=O)Nc4ccccc43)nc12	-6%	2.6µM*	17%	2.1µM*	5%
O=C(Nc1nnc(CC(c2ccccc2)c2ccccc2)s1)c1ccco1	?	?	?	?	3%
COc1ccccc1NC(=O)CN1C(=O)COc2ccc(S(=O)(=O)N3CCOCC3)cc21	2%	-19%	-14%	1%	6%
COc1ccccc1-c1nc(S(=O)(=O)c2ccccc2)c(N2CCCCC2)o1	1%	?	15%	?	nt
C=CCn1c(=N)n(CC(=O)c2ccc(Br)cc2)c2ccccc21	-19%	?	?	?	nt
SMILES	Gal4-VP16 FLuc	DT40 TDP1 CPT	RORg inh	TDP1 cell noCPT	TDP1 inh
O=C(c1cccs1)N1CCC(c2ccccc2)C1 (stereo not given)	2%	-6%	16%	-20%	5%
COc1ccc(C(=O)Nc2ccnn2C2CCN(C(=O)C3CCOC3)CC2)cc1 (stereo not given)	28%	-16%	19%	-3%	3%
COc1cc(OC)c2c(-c3cccc(-c4ccc(C(F)(F)F)cc4)c3)cc(=O)oc2c1	-9%	4.6µM*	24%	2.6µM*	0%[56.1 µM]
O=C(CCOc1ccccc1)Nc1nnc(-c2ccc3c(c2)OCCO3)o1	20µM*	?	8.9µM*	?	8%
CS/C(N)=N/N=C/c1cc(Br)cc(Br)c1O	2.5µM*	?	0.63µM*	16µM*	6%
Cn1c(NCC(O)c2ccccc2)nc2c1c(=O)n(Cc1ccc(Cl)c(Cl)c1)c(=O)n2C (stereo not given)	nt	21µM*	nt	21µM*	nt
COc1ccc(N2CCN(C(=O)COc3ccc(S(=O)(=O)N4CCOCC4)cc3C)CC2)cc1	6%	?	?	23µM*	9%
COc1cc([N+](=O)[O-])ccc1NC(=O)Oc1ccc(NC(C)=O)cc1	3%	-3%	14%	-5%	1%
COc1cc(-c2nnc(SCC(=O)c3ccccc3)o2)cc(OC)c1OC	-1%	?	-25%	?	-2%
CCOC(=O)c1cc(-c2ccccc2)n(CCC(=O)NCCc2ccc(OC)c(OC)c2)c1C	nt	21µM*	nt	23µM*	9%
COc1cc(/C=C2/SC(=S)N(CC(=O)O)C2=O)ccc1OCC(=O)Nc1ccc(C)c(C)c1	-7%	nt	21%	nt	13µM*
CC(C)Cn1c(N)c(C(=O)COC(=O)c2ccccc2F)c(=O)n(C)c1=O	-7%	?	31%	?	2%
CCOc1ccc(CCNC(=O)c2cccc(S(=O)(=O)N3CCCCC3)c2)cc1OCC	nt	13µM*	nt	7.3µM*	-6%
Cc1cccc(NC(=O)CN2C(=O)N/C(=C\c3ccc(-c4cccc(C(=O)O)c4)o3)C2=O)c1	0%	11%	0%	-18%	nt
CN1CCN/C1=C(/C(Cl)=C(Cl)Cl)[N+](=O)[O-]	-1%	12µM*	-36%	23µM*	5%
O=C1CNC(=O)/C(=C/c2cccs2)N1	13%	1%	21%	4%	0%
CCN(CC)CCCNC(=O)c1ccc2nc(N3CCCCC3)sc2c1	nt	?	nt	?	3%
CCOC(=O)C1(Cc2cccc(Cl)c2)CCCN(C(=O)c2ccc(C)nc2)C1 (stereo not given)	5%	?	43%	?	nt
